# From PubChem BioAssay AID1159580 (chemical genetic matrix, 2015)
# About 2,000 (36%) of roughly 5,500 compounds were called active. Roughly 18% stayed inconclusive and do not appear here. The list shows a part of the results. A number with no mark means an inactive call. Cut-off read from the data, not from the text of the source: active = normalized growth mostly below about 0.91 (no sharp cut-off); inconclusive = no clear call, values can overlap the other calls; inactive = mostly above about 0.92.
# Experiment: chemical genetic growth profiling, strain panel (AID 1159580);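 note: tested at 20 µM; growth read once vehicle control cultures reached saturation at 30 °C; 1 = growth at the plate median or of vehicle wells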
# Settings: S. cerevisiae deletion strains, growth OD
smiles,measurement,setting,value
COc1ccc(NC(=O)O/N=C(/N)c2ccc(Oc3c(Cl)cncc3Cl)cc2)cc1,normalized growth,"locus YAR019C, strain CDC15, stronger effect = lower value",0.966
same,normalized growth,"locus YBL105C, strain PKC1, stronger effect = lower value",0.974
same,normalized growth,"locus YBR135W, strain CKS1, stronger effect = lower value",0.975
same,normalized growth,"locus YBR136W, strain MEC1, stronger effect = lower value",0.982
same,normalized growth,"locus YBR160W, strain CDC28, stronger effect = lower value",0.976
same,normalized growth,"locus YDL017W, strain CDC7, stronger effect = lower value",0.98
same,normalized growth,"locus YDL028C, strain MPS1, stronger effect = lower value",0.987
same,normalized growth,"locus YDL101C, strain DUN1, stronger effect = lower value",0.969
same,normalized growth,"locus YDL108W, strain KIN28, stronger effect = lower value",0.99
same,normalized growth,"locus YDL132W, strain cdc53, stronger effect = lower value",0.966
same,normalized growth,"locus YDL214C, strain PRR2, stronger effect = lower value",0.825
same,normalized growth,"locus YDR052C, strain DBF4, stronger effect = lower value",0.986
same,normalized growth,"locus YDR054C, strain cdc34, stronger effect = lower value",0.959
same,normalized growth,"locus YDR226W, strain ADK1, stronger effect = lower value",0.965
same,normalized growth,"locus YDR477W, strain SNF1, stronger effect = lower value",0.758
same,normalized growth,"locus YER123W, strain YCK3, stronger effect = lower value",0.575 (active)
same,normalized growth,"locus YER133W, strain GLC7, stronger effect = lower value",0.751
same,normalized growth,"locus YFL009W, strain cdc4, stronger effect = lower value",0.963
same,normalized growth,"locus YFL029C, strain CAK1, stronger effect = lower value",0.971
same,normalized growth,"locus YFR003C, strain YPI1, stronger effect = lower value",0.972
same,normalized growth,"locus YFR019W, strain FAB1, stronger effect = lower value",0.527 (active)
same,normalized growth,"locus YFR028C, strain CDC14, stronger effect = lower value",0.963
same,normalized growth,"locus YGR040W, strain KSS1, stronger effect = lower value",0.751
same,normalized growth,"locus YGR052W, strain FMP48, stronger effect = lower value",0.694
same,normalized growth,"locus YGR092W, strain DBF2, stronger effect = lower value",0.706
same,normalized growth,"locus YHR030C, strain SLT2, stronger effect = lower value",0.71 (active)
same,normalized growth,"locus YHR079C, strain IRE1, stronger effect = lower value",0.618
same,normalized growth,"locus YHR082C, strain KSP1, stronger effect = lower value",0.805
same,normalized growth,"locus YHR205W, strain SCH9, stronger effect = lower value",0.743
same,normalized growth,"locus YIL147C, strain SLN1, stronger effect = lower value",0.963
same,normalized growth,"locus YJL095W, strain BCK1, stronger effect = lower value",0.578
same,normalized growth,"locus YJL128C, strain PBS2, stronger effect = lower value",0.971
same,normalized growth,"locus YJL157C, strain FAR1, stronger effect = lower value",0.805
same,normalized growth,"locus YJR016C, strain ILV3, stronger effect = lower value",0.975
same,normalized growth,"locus YJR066W, strain TOR1 (second series), stronger effect = lower value",0.572 (active)
same,normalized growth,"locus YJR066W, strain TOR1, stronger effect = lower value",0.69
same,normalized growth,"locus YKL048C, strain ELM1, stronger effect = lower value",0.95
same,normalized growth,"locus YKL067W, strain YNK1, stronger effect = lower value",0.866
same,normalized growth,"locus YKL101W, strain HSL1, stronger effect = lower value",0.881
same,normalized growth,"locus YKL193C, strain SDS22, stronger effect = lower value",0.97
same,normalized growth,"locus YKL203C, strain TOR2, stronger effect = lower value",0.806
same,normalized growth,"locus YLR113W, strain HOG1, stronger effect = lower value",0.604 (active)
same,normalized growth,"locus YLR133W, strain CKI1, stronger effect = lower value",0.825
same,normalized growth,"locus YLR403W, strain SFP1, stronger effect = lower value",0.756
same,normalized growth,"locus YML070W, strain DAK1, stronger effect = lower value",0.804
same,normalized growth,"locus YMR001C, strain CDC5, stronger effect = lower value",0.958
same,normalized growth,"locus YMR205C, strain PFK2 (second series), stronger effect = lower value",0.898
same,normalized growth,"locus YMR277W, strain FCP1, stronger effect = lower value",0.977
same,normalized growth,"locus YNL006W, strain LST8, stronger effect = lower value",0.981
same,normalized growth,"locus YNL020C, strain ARK1, stronger effect = lower value",0.856
same,normalized growth,"locus YNL161W, strain CBK1, stronger effect = lower value",0.962
same,normalized growth,"locus YNL183C, strain NPR1, stronger effect = lower value",0.593
same,normalized growth,"locus YNL207W, strain RIO2, stronger effect = lower value",0.957
same,normalized growth,"locus YNL222W, strain SSU72, stronger effect = lower value",0.965
same,normalized growth,"locus YNL307C, strain MCK1 (second series), stronger effect = lower value",0.745
same,normalized growth,"locus YOL078W, strain AVO1, stronger effect = lower value",0.973
same,normalized growth,"locus YOL136C, strain PFK27, stronger effect = lower value",0.793
same,normalized growth,"locus YOR061W, strain CKA2, stronger effect = lower value",0.87
same,normalized growth,"locus YOR119C, strain RIO1, stronger effect = lower value",0.781
same,normalized growth,"locus YOR231W, strain MKK1, stronger effect = lower value",0.661
same,normalized growth,"locus YOR329C, strain SCD5, stronger effect = lower value",0.971
same,normalized growth,"locus YPL031C, strain PHO85, stronger effect = lower value",0.726
same,normalized growth,"locus YPL153C, strain RAD53, stronger effect = lower value",0.728
same,normalized growth,"locus YPL204W, strain HRR25, stronger effect = lower value",0.676
same,normalized growth,"locus YPL209C, strain IPL1, stronger effect = lower value",0.963
same,normalized growth,"locus YPL256C, strain CLN2, stronger effect = lower value",0.676 (active)
same,normalized growth,"locus YPR025C, strain CCL1, stronger effect = lower value",0.965
same,normalized growth,"locus YPR106W, strain ISR1, stronger effect = lower value",0.98
same,normalized growth,"locus YPR111W, strain DBF20, stronger effect = lower value",1
same,normalized growth,"strain NNK1, stronger effect = lower value",1
same,normalized growth,"strain TSCII, stronger effect = lower value",0.975
